IkB signaling: suppresses IkB signaling in ABC-DLBCL reporter cells; Potency, µM (series often up to 57.1 µM), without a hit: top-dose IkBa stabilization activation; ABC-DLBCL IkBa-CBG/CBR dual luciferase ratio, 4 h; response scale: scaled: untreated 0%, proteasome inhibitor 100%; actives 0.04% (n = 110,000); active = well fitted curve in the direction sought with a large enough effect in the signal ratio, not every such curve was filed as active; inconclusive = small, poorly fitted or top-dose-only effect, or a change in a side signal; the % refers to the signal ratio;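 note: the direction sought is a rising ratio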
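Luminescence ratio of IκBα-fused green versus native red beetle luciferase in OCI-Ly3 cells, 4 h post-doxycycline with compound; red signal alone, scaled from basal (0%) to zero light (-100%), flagged nonspecific or cytotoxic effects.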
p53ts 39C kill: kills p53ts cells at the nonpermissive temperature. H1299-p53A138V viability at 39C, ATP luminescence, 24 h. Potency, µM (doses to about 46.1 µM), without a hit: top-dose activity change, negative = cell killing, hits mostly cytotoxic. actives 1.5% (n = 130,000). AID 902; note: % is set by controls: 0 for no effect and ±100 for the full control effect; nearly all actives have a fitted effect of over 55% in size
p53ts 32C tox: p53ts cell cytotoxicity, permissive temperature; H1299-p53A138V at 32C, ATP luminescence viability, 24 h; Potency, µM (series often up to 46.1 µM), without a hit: at the highest dose activity change, negative = cytotoxicity, usual class: cytotoxic; actives 0.93% (n = 130,000); AID 924;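 note: 0% = DMSO and -100% = full killing by reference compound; nearly all actives have a fitted effect of over 55% in size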
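ATP-content luminescence (ATPlite) read-out after 24 h compound exposure at 32C in H1299-p53A138V cells (600/well). Tested up to 46 uM. Normalized to DMSO (0%) and 100 uM tamoxifen (100% killing); Hill-fit AC50.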
ERK AVP block: blocks ERK signaling stimulated by vasopressin. HEK293-V1b, vasopressin-stimulated pERK AlphaScreen. Potency, µM (titrated, usually from 57.5 µM), for inactives: at the top dose activity, negative = inhibition, hits mostly inhibitors. actives 0.99% (n = 72,000). AID 995; note: % is set by controls: 0 for no effect and ±100 for the full control effect; nearly all actives have a fitted effect of over 55% in size
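HEK293 cells stably expressing V1b receptor, seeded overnight in 1% FBS, were treated with compounds for 30 min at 37C, then stimulated 5 min with 25 nM vasopressin; phospho-ERK read by AlphaScreen SureFire after lysis.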
Imprint erasure: inducers of genomic imprint erasure in mouse ES cells | AID 1948 | actives 0.02% (n = 110,000) | mouse ES Peg3-LacZ reporter, beta-gal luminescence, 40 h | Potency, µM (highest dose often 60.7 µM), for the others: at the top dose activity change, positive = activation, most hits filed as activators
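Each well holds 300 Peg3LacZ-Neo (maternal) female ES cells incubated 40 h at 37C, 5% CO2. LacZ is measured by BetaGlo luminescence, with AC50 and maximum efficacy derived from dose-response curves.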
Active calls of the source: *; u = inconclusive; x = no result given; ! = a repeat was not active; [ ] = dose if it differs, or a comment. A selection: hits, their analogues and other compounds. The true share with any hit is near 2.3%. Unless noted, calls come from the whole dose curve; as a rule, active = well fitted curve in the direction sought with a large enough effect; inconclusive = small, poorly fitted or top-dose-only effect, or another doubt; inactive = no such curve, though single readings can be large; an effect the other way counts as inactive or inconclusive. Potency is the fitted concentration of half-maximal effect.

SMILES | IkB signaling | p53ts 39C kill | p53ts 32C tox | ERK AVP block | Imprint erasure
CCOC(=O)N1CCC(NC(=O)c2cc3c(-c4ccccc4F)nn(C)c3s2)CC1 | -5% | -2% | -2% | 5µM* | -22%
CCN(CC)c1ccc2cc(-c3nc4ccccc4[nH]3)c(=O)oc2c1 | 0% | 0.4µM* | 0.32µM* | 26% | -59%
O=C(Nc1nc(-c2ccccn2)cs1)c1ccc(Cl)s1 | 1µM* | 4% | 16% | x | -13%
COc1cccc(-c2nc(NCc3cccs3)c3ccccc3n2)c1 | 4%[11.4 µM] | -15% | -16% | 32µM* | -17%
Cc1ccc(Cc2c(C)nc3nc(SCC(=O)NC4CCC(C)CC4)nn3c2C)cc1 (stereo not drawn) | 3% | 20µM* | 23% | x | 13%[10.9 µM]
NC(=O)c1ccc(-c2ncc(-c3ccccc3)o2)cc1 | 7% | 20µM* | u | 45% | -6%
Cc1cc(C)c(-c2cc([C@H](C)O/N=C\[C@@H](C)[C@H](OCc3ccccc3)C(C)C)on2)c(C)c1 | x | 12%[9.22 µM] | 3%[9.22 µM] | 10%[11.5 µM] | x
O=C(O)[C@@H]1[C@@H]2O[C@H]([C@@H](Br)[C@H]2Br)[C@H]1C(=O)O | 1%[11.4 µM] | -13%[9.22 µM] | 2%[9.22 µM] | 15%[11.5 µM] | 7%[10.9 µM]
CCOc1ccc(NC(=O)c2ccco2)cc1 | 22% | 10µM* | 10µM* | -21% | -68%
COc1ccc(CC(=O)Nc2cc(-c3nc4cccnc4s3)ccc2C)cc1 | 0% | 13µM* | u | x | -17%[10.9 µM]
Cc1cccc(N2CCN(c3ncnc4onc(-c5ccc(F)cc5)c34)CC2C)c1 (stereo not drawn) | u | -10% | -2% | x | -9%[10.9 µM]
Oc1ccc(Nc2nc(NCC3CCCO3)c3ccccc3n2)cc1 (stereo not drawn) | 1% | -7% | -10% | 13µM* | -8%
CCc1ccc(-c2nc(CN3CCCC(C(=O)N4CCN(c5cc(Cl)ccc5C)CC4)C3)c(C)o2)cc1 (stereo not drawn) | u | u | 13µM* | x | -15%[10.9 µM]
COc1ccccc1Nc1nn2c(=O)c3ccc(C(=O)NCc4cccs4)cc3nc2s1 | u | 10µM* | 3.2µM* | x | -28%[10.9 µM]
COc1cccc(C(=O)NC2=NCCS2)c1 | 0% | u | 16µM* | -3% | -71%
CSc1ccc2c(c1)N(CCC1CCCCN1C)c1ccccc1S2 (stereo not drawn) | x | 13µM* | x | x | -32%
Clc1ccccc1-c1nc(-c2cccnc2)no1 | 2% | 13µM* | 10µM* | -15% | -71%
O=C(O)c1cc(Cl)cc(Cc2cc(Cl)cc(C(=O)O)c2O)c1O | 2%[11.4 µM] | 14%[9.22 µM] | 11%[9.22 µM] | -5%[11.5 µM] | 7%[10.9 µM]
COc1ccc(-c2cc(=O)c3cc(OC)ccc3o2)cc1 | x | u | u | 7% | 25%
NC(=S)NCCC[C@@H](N)C(=O)O | 2% | 5% | 6% | 35% | x
COc1ccc2nc(NC(=O)c3nc(S(=O)(=O)Cc4ccccc4F)ncc3Cl)sc2c1 | 0% | 4µM* | u | x | -40%[10.9 µM]
O=C(Nc1cccc2cccnc12)[C@@H]1[C@@H](C(=O)O)[C@H]2CC[C@@H]1O2 | 1%[11.4 µM] | 4%[9.22 µM] | -4%[9.22 µM] | -9%[11.5 µM] | 4%[10.9 µM]
CCCCCCC#Cc1cc(OC)c(OC)cc1C(N1CC(C)c2ccccc21)N1CC(C)c2ccccc21 (stereo not drawn) | x | -2%[9.22 µM] | 6%[9.22 µM] | 44%[11.5 µM] | x
Cc1ccc(NC(=O)CSc2[nH]c(=O)ncc2C)cc1 | -2% | 10µM* | 0.1µM* | x | -21%[10.9 µM]
O=C(O)c1ccc(C(=O)O)c(C(=O)Nc2ccc3c(c2)Cc2ccccc2-3)c1 | 10%[11.4 µM] | 4%[9.22 µM] | 3%[9.22 µM] | 12%[11.5 µM] | -6%[10.9 µM]
SMILES | IkB signaling | p53ts 39C kill | p53ts 32C tox | ERK AVP block | Imprint erasure
CCn1c(CC2C(=O)N(C)c3ccc(Br)cc32)nc2ccccc2c1=O (stereo not drawn) | 3% | -29% | 10% | x | -22%[10.9 µM]
CC(C)C(=O)Nc1ccc(NC(=O)c2ccccn2)cn1 | 1% | 13µM* | 7.9µM* | 10% | -84%
Cn1nc(C(=O)N2CCN(c3ccccc3)CC2)c2c1-c1ccccc1SC2 | 3% | 15% | 22% | x | -13%[10.9 µM]
c1ccc(-n2nnc3c(N4CCOCC4)ncnc32)cc1 | u | 13µM* | 13µM* | -14% | -85%
N#CC(=C(\N)Sc1ccccc1N)/C(C#N)=C(/N)Sc1ccccc1N | x | x | x | x | -12%
CCCOc1cccc(C2c3c(-c4ccccc4O)n[nH]c3C(=O)N2Cc2ccco2)c1 (stereo not drawn) | u | 32µM* | u | x | -11%[10.9 µM]
NCCSCCC(=O)O | -1%[11.4 µM] | 3%[9.22 µM] | -13%[9.22 µM] | -11%[11.5 µM] | 9%[10.9 µM]
COc1ccc(S(=O)(=O)Nc2cccc(-c3ccc(N4CCC(C)CC4)nn3)c2)c(OC)c1 | u | 16µM* | 10µM* | x | -7%[10.9 µM]
CC1CCCN(c2ccc(C(=O)NCc3cccs3)cn2)C1 (stereo not drawn) | 6% | -1% | -10% | 16µM* | x
CCN1CCN(c2cc(C)c3cc(NC(=O)c4cnccn4)ccc3n2)CC1 | -1% | 4% | -1% | u | 4%
CCOCCCNCC(O)c1ccccc1 (stereo not drawn) | x | 11% | x | x | x
Cc1ccccc1CSc1ccc(-c2cccs2)nn1 | -1% | 11µM* | u | x | -13%[10.9 µM]
c1ccc(-c2ccc(N3CC[C@@]4(CCCNC4)C3)cc2)cc1 | u | u | u | -11% | x
Cc1ccccc1Cn1c(CN2CCc3ccccc3C2)nc2c1c(=O)n(C)c(=O)n2C | 1% | 14% | 8% | -21% | -18%
O=C(O)C(Cc1ccccc1)Cc1ccccc1 | -1%[11.4 µM] | 1%[9.22 µM] | -6%[9.22 µM] | -1%[11.5 µM] | -11%[10.9 µM]
CC1(CC(=O)O)O[C@H]2CCCCC[C@H]2O1 (stereo partly drawn) (tested in a mixture with another compound) | 0%[11.4 µM] | 9%[9.22 µM] | 4%[9.22 µM] | 36%[11.5 µM] | -7%[10.9 µM]
COc1ccc(CN[C@H](C)C(=O)O)cc1 | -1%[11.4 µM] | 2%[9.22 µM] | -3%[9.22 µM] | 5%[11.5 µM] | -9%[10.9 µM]
CO[C@@H]1COC(=O)[C@@H](CCSC)NC(=O)C/C=C\[C@@H](C)COC(=O)[C@H](C)NC(=O)C/C=C\[C@H]1C | x | -3%[9.22 µM] | 1%[9.22 µM] | 16%[11.5 µM] | x
O=C(Nc1ccc(S(=O)(=O)N2CCCC2)cc1)c1ccc(CN2CCOCC2)cc1 | u | 0% | -5% | 10µM* | -13%
CCn1c(SCC(=O)c2cc(C)n(CC3CCCO3)c2C)nc2ccccc21 (stereo not drawn) | u | -5% | -6% | 9% | -14%
COc1cccc(-c2cc(NCc3cccs3)ncn2)c1 | -1%[11.4 µM] | u | 25µM* | 25µM* | -47%
CS(=O)(=O)Nc1ccc(Nc2c3ccccc3nc3ccccc23)cc1 | 1%[11.4 µM] | 3%[9.22 µM] | -1%[9.22 µM] | -6%[11.5 µM] | -15%[10.9 µM]
CCOc1ccc2nc(N3CCCC(C(=O)NCc4ccccc4Cl)C3)sc2c1 (stereo not drawn) | 0% | -56% | -12% | x | -9%[10.9 µM]
COC(=O)[C@H](Cc1ccccc1)NC(=O)[C@@H](C)CO | x | 7%[9.22 µM] | -4%[9.22 µM] | -14%[11.5 µM] | x
CCCCOCCOCCSC#N | -1% | -3% | 4%[1.84 µM] | 2% | 0%
OCCN1CCN(CCCN2c3ccccc3Sc3ccc(Cl)cc32)CC1 | 4%[25.6 µM] | 10µM*! | 16µM*! | u | -21%
OC[C@H](CCc1c[nH]c2ccccc12)c1c[nH]c2ccccc12 | 0%[11.4 µM] | -10%[9.22 µM] | 30%[9.22 µM] | -23%[11.5 µM] | 9%[10.9 µM]
Cc1cccc(Cc2c(C)nc3nc(SCC(=O)NC4CCCCC4)nn3c2C)c1 | u | -18% | 4% | x | -12%[10.9 µM]
Cc1cc(C2(c3cc(C)c(O)c(C(=O)O)c3)OS(=O)(=O)c3ccccc32)cc(C(=O)O)c1O | -1%[11.4 µM] | 2%[9.22 µM] | 11%[9.22 µM] | 14%[11.5 µM] | -7%[10.9 µM]
O=C(Nc1noc2ccccc12)c1ccc(F)cc1 | 2% | u | 10µM* | x | -31%[10.9 µM]
